# Laboratory results published in PubChem BioAssay.
# Experiment: reversal of MRP1-mediated doxorubicin resistance, pilot screen, H69AR cells, doxorubicin co-treatment (AID 601)
# Conditions: H69AR cells + 2 uM doxorubicin, CellTiter-Glo, 72 h; measured here: viability with 2 uM doxorubicin; at 10 µM; stronger effect = lower value
row,SMILES,viability [%]
1,CC(=O)Nc1ccc(S(=O)(=O)N2CCN(C(C)CCc3ccccc3)CC2)cc1 (stereo not given),91.4
2,COc1ccc(NC(=O)Nc2cc(C)ccc2OC)cc1,97.7
3,O=C(CNS(=O)(=O)c1ccc(Br)s1)N1CCCC1,90.1
4,Cn1c(=N)n(CC(=O)O)c2ccccc21,89.4
5,CC(C)(C)Nc1nc(OCC(F)(F)F)nc(OCC(F)(F)F)n1,90.1
6,COc1cc(CC(=O)Nc2ncc(C)s2)cc(OC)c1OC,88.8
7,Cc1ccc(NC2=NC3(CCCCC3)N=C(N)N2)c(C)c1,83.9
8,C=CCSc1nnc(-c2ccccc2NC(C)=O)c(=O)[nH]1,83.4
9,CC1CCN(CCCNC(=O)c2cn(C)c3ccc(S(=O)(=O)N4CCCC4)cc3c2=O)CC1,88
10,C=CCOc1ccc(/C(O)=C2\C(=O)C(=O)N(CCOC)C2c2cccnc2)cc1 (stereo not given),88.4
11,Cc1cccc(C(=O)N2CCC(n3nnc4cc(F)ccc43)CC2)c1,90.4
12,CC(C)Oc1ccc(N2CC(C(=O)Nc3ccccc3F)CC2=O)cc1 (stereo not given),89.1
13,O=C(CSc1ncc(-c2ccc(F)cc2)[nH]1)N1CCCCC1,89
14,CCCNC(=O)Nc1ccccc1C(=O)Nc1ccc(OC)cc1,104
15,COc1ccccc1OCC(=O)NCC1CCCCC1,85.2
16,Cc1ccccc1NC(=O)CSc1nc(N)c(C#N)c(-c2cccs2)c1C#N,27.1
17,c1ccc(CCc2nc(-c3cccnc3)no2)cc1,91.8
18,COc1cc(NC2=CC(=O)CC(C)(C)C2)cc(OC)c1,90.6
19,Cc1ccccc1CN1CCN(CC(=O)NCc2ccccc2)C1=O,83
20,CCOC(=O)c1nnc(-c2ccccc2)o1,79

row,SMILES,viability [%]
1,CCC(c1nnc(SCC(=O)NCC2CCCO2)n1Cc1ccccc1)N(C)C (stereo not given),83.3
2,Cc1ccc(N2CC(C)Cn3c2nc2c3c(=O)n(CC(=O)OCc3ccccc3)c(=O)n2C)cc1C (stereo not given),67.2
3,CCNC(=O)c1ccc(NS(=O)(=O)c2ccccc2)cc1,92.2
4,CCOc1ccc(-c2nc(C#N)c(N3CCCCCC3)o2)cc1,95.2
5,Cc1ccc(NS(=O)(=O)c2cn(C)cn2)cc1,86.8
6,Fc1ccccc1-c1nc(-c2ccccc2)no1,90.9
7,CCOC(=O)C1=C(C)NC(C)=C(C(=O)OCC)C1c1cc(N)ccc1OC(F)F,106
8,COc1ccccc1C1/C(=C(\O)c2c(C)nc3c(C)cccn23)C(=O)C(=O)N1CCCN(C)C (stereo not given),89.2
9,CCOC(=O)C1CCCN(Cc2nc(N)nc(Nc3ccc(C)cc3)n2)C1 (stereo not given),88.6
10,ON1C2CCCCC2N(O)C1c1c(F)c(F)c(F)c(F)c1F (stereo not given),82.5
11,CCOc1ccc(CN2C(=O)c3ccccc3C2C(=O)NCc2cccnc2)cc1 (stereo not given),97
12,CCOc1ccccc1NC(=O)CN(c1ccc(C)cc1)S(=O)(=O)c1c(C)noc1C,90.1
13,CCCOc1ccc([C@@H]2C3CN(C(=O)OCC)CC=C3C(C#N)=C(N)C2(C#N)C#N)cc1OC (stereo not given in full),75.2
14,COc1ccc(C2=NOC(C(=O)NCc3ccc(F)cc3)C2)cc1OC (stereo not given),63.9
15,COc1cc(C2CC(=O)NC3=C2C(=O)CC(C)(C)C3)ccc1O (stereo not given),89.5
16,CCOc1ccc2[nH]c(=O)c(CN(Cc3nnnn3CCc3ccccc3)CC3CCCO3)cc2c1 (stereo not given),57.5
17,Cc1cc(C)c2cc3c(ccn3C3OC[C@H](O)[C@H](O)[C@H]3O)cc2n1 (stereo not given in full),90.3
18,N[C@@H](Cc1ccccc1)c1nnc2sc(SCc3ccccc3)nn12,76.4
19,CCC(C)NC(=O)C1(C)CCC(=O)N1Cc1ccccc1OC (stereo not given),95
20,Cc1cc(Nc2ccc(C(=O)O)cc2)n2nc(C)nc2n1,99.2
